Screening data as filed in PubChem BioAssay.
TAG inh – inhibitors of triacylglycerol accumulation, primary screen, cell-based, uHTS, fluorescence, H9c2 | 0.66% of 230,000 active | inhibition, % at 12.5 µM | H9c2 cells, Nile Red lipid (TAG) fluorescence; cells loaded with 200 µM oleic acid;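 active means pattern-corrected inhibition of lipid staining of at least 50% with the nuclear-stain viability signal not falling by more than 50%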;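 further: 0% = DMSO wells and 100% = triacsin C control wells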
CHT PAM – CHT positive allosteric modulators, primary screen, cell-based, membrane potential dye, choline EC20; High affinity choline transporter 1 (Homo sapiens), Q9GZV3; CHT-expressing cells; stronger effect = higher value; LV-AA mutant CHT in HEK293 cells; B-score at 10 µM; 0.49% of 310,000 active;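 active means initial fluorescence not abnormally high and integrated response B-score, plate-corrected, over 3 SD above library mean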
Target sequence (Q9GZV3 whole entry, looked up): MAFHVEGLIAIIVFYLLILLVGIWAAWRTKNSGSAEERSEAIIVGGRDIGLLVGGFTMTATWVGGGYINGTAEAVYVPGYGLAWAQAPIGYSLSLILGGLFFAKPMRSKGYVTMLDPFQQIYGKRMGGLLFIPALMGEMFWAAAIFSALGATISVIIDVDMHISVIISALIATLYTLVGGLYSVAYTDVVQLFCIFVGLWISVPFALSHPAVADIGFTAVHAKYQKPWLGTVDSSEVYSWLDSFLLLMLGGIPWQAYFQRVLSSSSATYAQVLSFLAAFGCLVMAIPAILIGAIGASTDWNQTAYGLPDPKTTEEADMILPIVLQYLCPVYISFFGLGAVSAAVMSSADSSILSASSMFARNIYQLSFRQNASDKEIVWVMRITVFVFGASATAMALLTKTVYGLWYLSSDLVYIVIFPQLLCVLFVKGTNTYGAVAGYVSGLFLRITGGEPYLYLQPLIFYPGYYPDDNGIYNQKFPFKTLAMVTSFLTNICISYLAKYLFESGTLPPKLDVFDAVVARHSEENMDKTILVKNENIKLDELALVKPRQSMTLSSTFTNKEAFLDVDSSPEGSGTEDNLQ
CHT inh – inhibitors of human choline transporter CHT. High affinity choline transporter 1 (Homo sapiens), Q9GZV3. CHT-expressing cells, membrane potential dye, choline response; stronger effect = lower value. B-score at 10 µM. 0.86% of 310,000 active. AID 488975, 2010;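 active means B-score over 3 SD under the library average, and starting fluorescence ratio not unusually high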;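 further: choline stimulus applied at its EC90 after an EC20 pre-addition; B-score computed on integrated fluorescence ratio after choline addition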
Kir21 block – inhibitors of mouse Kir2.1 inward-rectifier potassium channel; HEK293-Kir2.1, FluxOR thallium flux fluorescence; stronger effect = lower value; Inward rectifier potassium channel 2 (Mus musculus), P35561; B-score at 10 µM; AID 1672, 2009; 0.85% of 310,000 active;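 active means fluorescence ratio B-score at or below minus 3 SD of library scores, with starting-brightness B-score within 2 SD, cut at about -4.2 in these data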;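 further: channel flux triggered by added potassium and thallium sulfate stimulus; B-score of peak minus minimum fluorescence over baseline after thallium stimulus; more negative B-score means stronger Kir2.1 block with less thallium influx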
An asterisk follows results filed as active; i = inactive; nt = no result given. Rows were chosen to be rich in hits. Some 2% of all compounds tested hit in one or more screens of this group.

SMILES	TAG inh	CHT PAM	CHT inh	Kir21 block
O=C(/C=C/c1ccc([N+](=O)[O-])cc1)c1cccnc1	nt	i	i	-4.28*
COc1ccc2[nH]c3c(=O)n(Cc4ccncc4)cnc3c2c1	8.1	i	i	0.16
CC(=O)OCCNc1cc(Sc2nc3ccccc3[nH]2)c2nonc2c1[N+](=O)[O-]	nt	i	i	-4.49*
CCOCCCN(C)C1CCN(C(=O)c2oc3ccccc3c2NC(=O)c2ccc([N+](=O)[O-])cc2)CC1	nt	i	i	0.08
COc1cccc(OCC(O)CN2CCN(CCN3C(=O)c4cccc5cccc(c45)C3=O)CC2)c1 (stereo unspecified)	-49.5	i	i	-1.21
CCN1CCN(Cc2ccc(NC(=O)c3ccc(C)c(NC(=O)c4cncc(-c5cccs5)c4)c3)cc2C(F)(F)F)CC1	116.7*	nt	nt	nt
Cc1ccc(NC(=O)CC(C)S(=O)(=O)c2ccc3c(c2)NC(=O)CO3)c(Cl)c1 (stereo unspecified)	nt	i	i	0.46
N#Cc1c(C(F)(F)F)cc(-c2ccc(F)cc2)[nH]c1=O	-8.3	i	i	0.28
O=C(CCC(=O)c1ccc(Br)cc1)Nc1ccc(F)cc1	nt	i	i	0.46
CCOCCCNC(=S)N1C2CCC1CC(NC(=O)NC1CCCCC1)C2 (stereo unspecified)	nt	i	i	-2.13
CCOc1cc(/C=C(\C#N)C(=O)Nc2cccc(C(=O)O)c2)cc(Br)c1OC(=O)c1ccc(OC)cc1	nt	i	i	-5.35*
c1ccc(CCN=C2CCCc3c2[nH]c2ccccc32)cc1	4.9	i	i	-11.8*
O=C(CN1CCOCC1)Nc1ccccc1Sc1ccc(Cl)cc1	nt	i	i	-5.17*
OC(CN1CCN(Cc2ccccc2)CC1)Cn1c2ccccc2c2ccccc21 (stereo unspecified)	-23.6	i	i	-4.39*
COc1ccc(/C=C2\SC(=S)N(NC(=O)c3ccncc3)C2=O)cc1OC	nt	i	-7.99*	1.46
CN(c1ccccc1)S(=O)(=O)c1ccc(NC(=O)c2nc(S(C)(=O)=O)ncc2Cl)cc1	nt	i	i	-4.49*
CCOC(=O)C1CCCN(C(=O)COc2ccc(S(=O)(=O)N3CCOCC3)cc2)C1 (stereo unspecified)	-25.0	nt	nt	nt
CCc1ccc(CN(C)CC(O)COc2cccc3ccccc23)cc1 (stereo unspecified)	nt	i	i	-16.3*
Cc1ccc(-c2nc(=S)c3c(n2Cc2ccco2)CC(C)(C)OC3)cc1	8.8	11.6*	i	-0.98
CCCCC(=O)NC(c1ccc(Cl)cc1Cl)c1ccc2cccnc2c1O (stereo unspecified)	nt	i	i	0.78
C/C(N)=C(/C#N)C(=O)COC(=O)CC12CC3CC(CC(C3)C1)C2	4.7	i	i	-0.57
O=C(c1ccc(Br)cc1)c1cc([N+](=O)[O-])ccc1N1CCCCC1	59.3*	i	i	1.29
COc1cc2c(=O)n(CCC(=O)NCC3CCCO3)c(=O)n(CC(=O)Nc3ccc(C)cc3)c2cc1OC (stereo unspecified)	nt	i	i	-0.17
COc1cccc(C(C[N+](=O)[O-])c2c(C)[nH]n(-c3ccccc3)c2=O)c1 (stereo unspecified)	nt	i	i	-12.7*
Cc1ccc(C(O)(CNCc2ccccc2)c2ccccc2)cc1 (stereo unspecified)	nt	i	i	-10.5*
SMILES	TAG inh	CHT PAM	CHT inh	Kir21 block
CC(=O)Oc1c(/C=C(\C#N)C(N)=O)[nH]c2ccccc12	nt	nt	nt	-4.98*
Cc1noc(C)c1COC(=O)[C@H](C)NS(=O)(=O)c1ccc(Cl)c(Cl)c1	-14.0	i	i	-5.23*
CC(=O)Cc1cc(O)c2ccccc2c1OC(=O)c1ccc(Br)cc1	31.8	i	i	0.34
COc1ccccc1CCC(=O)OCC(=O)Nc1ccc2[nH]c(=O)[nH]c2c1	1.1	i	i	1.13
Cc1cc(C)c(S(=O)(=O)c2ccccc2C)c(Cl)n1	nt	i	i	1.54
CN(CC(=O)Nc1ccc(F)c(F)c1F)C(=O)C1COc2ccccc2O1 (stereo unspecified)	-16.9	nt	nt	nt
Cc1noc(C)c1CSCC(=O)Nc1ccccc1N1CCCCC1	-28.9	i	i	-9.95*
CCN(CC)CCNC(=O)CCc1c(C)nc2c(c(C)nn2-c2ccc(C)cc2)c1C	nt	i	i	-4.45*
C[C@@]12C(=O)Nc3ccc(Cl)cc3C(=O)N1[C@H]1c3cc(Br)ccc3OC[C@@H]1[C@@H]2c1ccccc1	37.3	nt	nt	nt
CCC(=Nc1ccccc1O)C1=C(O)CC(c2ccccc2)CC1=O (stereo unspecified)	3.9	i	i	0.62
N#Cc1ccsc1NC(=O)c1ccc(Cl)c([N+](=O)[O-])c1	-5.2	i	-8.74*	0.84
CC(C)c1ccc(O)c(NC(=O)c2ncn[nH]2)c1	nt	i	i	0.45
Cc1ccnc(NC(=O)c2ccc3[nH]c(=O)c(=O)[nH]c3c2)c1	nt	i	i	3.39
CCN1/C(=C/c2ccc3ccccc3[n+]2CC)C=Cc2ccccc21	-20.3	i	i	-12.9*
Cc1cc(NCCCN2CCOCC2)n2ncc(-c3ccccc3)c2n1	8.3	i	i	0.45
OCC1(CCCc2ccccc2)CCN(Cc2cc(F)ccc2F)CC1	11.0	i	i	-4.39*
COc1cc([N+](=O)[O-])ccc1NC(=O)CN1CCN(C(=O)c2ccco2)CC1	3.8	i	i	-0.68
CN(c1cccc(Cl)c1)S(=O)(=O)c1cccc(C(=O)Nc2ccc3c(c2)CCC3)c1	nt	i	i	-0.74
Nn1c(Cc2cccc3ccccc23)nnc1SCc1ccccc1	nt	i	i	-4.56*
Cc1nccn1CCN(C)Cc1cn(Cc2ccccc2)nc1-c1ccc2c(c1)OCO2	8.9	i	i	-5.48*
CCN1CCN(Cc2ccc(NC(=O)c3ccc(C)c(NC(=O)c4cc(-c5ccc(Br)cc5)n[nH]4)c3)cc2C(F)(F)F)CC1	65.9*	i	i	0.7
CN(Cc1ccccc1)CC(O)COc1ccc(CNCc2ccc(Cl)s2)cc1 (stereo unspecified)	1.6	i	i	-12.3*
COc1cc(C)nc(NS(=O)(=O)c2ccccc2)n1	11.7	i	i	-0.22
COc1cc(CC(=O)Nc2ccc(Cl)c(C(F)(F)F)c2)cc(OC)c1OC	6.3	i	i	0.29
O=C(NCc1ccco1)c1ccc([N+](=O)[O-])o1	64.4	i	i	-2.5
SMILES	TAG inh	CHT PAM	CHT inh	Kir21 block
CCn1cc(C(=O)O)c(=O)c2cc(F)c(N3CCN(C(=S)NC(=O)c4ccc(OC)cc4)CC3)cc21	nt	i	i	1.38
CSCC(C)N1CCC(Oc2cccc(C(=O)NCc3ccccn3)c2)CC1 (stereo unspecified)	-3.7	i	-16.6*	1.24
CC(Cc1ccccc1)NC(=S)CN1CCCC1=S (stereo unspecified)	-10.3	i	i	-4.59*
c1ccc(CSc2nnnn2-c2cccc3ccccc23)nc1	-6.5	i	i	-7.37*
COc1nc(N=C(N)N)nc2ccc(C)cc12	nt	7.44*	i	-0.06
Fc1ccc(-c2csc3ncnc(N4CCN(Cc5ccccc5)CC4)c23)cc1	-12.6	i	i	0.48
